Reference: PubChem BioAssay (NCATS)
Results filed as inconclusive are left out. Where a call stands in place of a potency, no number is given. Active and inactive are the calls of the source. Calls follow the shape of the dose curve; as a rule, active = well fitted inhibition curve with a large enough effect; inconclusive = small, poorly fitted or top-dose-only effect; inactive = no such curve, though single readings can be large or run the other way. Where a SMILES comes first, the peptide text is derived from it.

Assay: Primary fluorescence-based thiol-reactive (MSTI) qHTS assay for identification of artifact compounds. (AID 1845221); also: nearly all actives have a fitted effect of over 65% in size;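 as to activity change, negative = thiol reactive: thiol-reactive compounds lower the probe fluorescence signal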
Settings: MSTI thiol-reactivity probe, 1 h; series mostly up to 53.8 µM
Procedure, shortened: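 First, 4 uM MSTI in 2% DMSO/PBS pH 7.4 was dispensed; next, compounds were added; then plates sat 1 h at room temperature without light. Finally, emission at 598 nm was recorded.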
Potency is read from the fitted curve at half-maximal effect.

| Molecule | Potency | activity change, negative = thiol reactive |
| --- | --- | --- |
| CC[C@@H]1C(=O)O[C@]23C=C[C@@H]4C(C(=O)OC)=CO[C@H](O[C@@H]12)[C@@H]43 | 10.6 µM (active) | – |
| C=C1CC[C@]2(C(=O)O[C@@H]3O[C@H](CO)[C@@H](O)[C@H](O)[C@H]3O)CC[C@]3(C)C(=CCC4[C@@]5(C)C[C@H](O)[C@@H](O[C@@H]6O[C@H](C(=O)O)[C@@H](O)[C@H](O)[C@H]6O)[C@](C)(C=O)C5CC[C@]43C)C2C1 (stereo partly drawn) | – | 113% [at 11.5 µM] (inactive) |
| C[C@@H]1O[C@@H](O[C@H]2[C@H](O)[C@@H](O)[C@H](OC(=O)[C@]34CCC(C)(C)C[C@H]3C3=CCC5[C@@]6(C)CC[C@H](O[C@@H]7O[C@H](C(=O)O)[C@@H](O)[C@H](O)[C@H]7O)C(C)(C)C6CC[C@@]5(C)[C@]3(C)CC4)O[C@@H]2CO)[C@H](O)[C@H](O)[C@H]1O (stereo partly drawn) | – | 74.8% [at 11.5 µM] (inactive) |
| CC(=O)C1CCC(=O)N1Cc1ccccc1 (stereo not drawn) | inactive | – |
| H-DPPDPDRFYGMM-NH2 | inactive | – |
| C[C@@H]1O[C@@H](O[C@H]2[C@H](O)[C@@H](O)[C@H](OC[C@H]3O[C@@H](OC(=O)[C@]45CCC(C)(C)C[C@H]4C4=CCC6[C@@]7(C)C[C@@H](O)[C@H](O)[C@@](C)(CO)C7[C@H](O)C[C@@]6(C)[C@]4(C)CC5)[C@H](O)[C@@H](O)[C@@H]3O)O[C@@H]2CO)[C@H](O)[C@H](O)[C@H]1O (stereo partly drawn) | – | 224% [at 11.5 µM] (inactive) |
| COc1cccc(Cn2ncc3c4sc(S(C)=O)cc4n(C)c3c2=O)c1 (stereo not drawn) | inactive | – |
| CCCC1=CC2=C(CO1)C(=O)C(C)(O)C(OC(=O)c1c(C)cc(OC)cc1O)C2 (stereo not drawn) | inactive | – |
| CO[C@H]1c2cc(C(C)C)c(O)c(O)c2[C@@]23CCCC(C)(C)C2[C@@H]1OC3=O (stereo partly drawn) | 1.47 µM (active) | – |
| C=C1CCC2C(C)(C)CC(O)CC2(C)C1CCC(C)CCOC(=O)CCC(=O)O (stereo not drawn) | inactive | – |
| CC(=O)O[C@@H](C[C@@H]1C=C(C)C(=O)O1)[C@H](C)[C@H]1CCC2[C@@]3(C)CC[C@H](O[C@@H]4O[C@H](CO)[C@@H](O)[C@H](O)[C@H]4O[C@@H]4O[C@@H](C)[C@H](O)[C@@H](O)[C@H]4O)C(C)(C)C3CC[C@@]2(C)[C@@]12COC(=O)C2 (stereo partly drawn) | – | 32.4% [at 11.5 µM] (inactive) |
| CC1CC2(O)OC(=O)C3=C2C(CCC3)[C@@]12C[C@@H](c1ccoc1)OC2=O (stereo partly drawn) | 4.65 µM (active) | – |
| COc1cc(C(=O)OCC2=CCC3C(C(=O)O)=COC(O[C@@H]4O[C@H](CO)[C@@H](O)[C@H](O)[C@H]4O)C23)ccc1O (stereo partly drawn) | 11.6 µM (active) | – |
| CC(=O)O[C@H]1[C@H](O[C@H]2CC[C@]34C[C@]35CC[C@]3(C)[C@@H]([C@@]6(C)CC[C@@H](C(C)(C)O)O6)[C@@H](O)C[C@@]3(C)[C@@H]5C[C@H](O[C@@H]3O[C@H](CO)[C@@H](O)[C@H](O)[C@H]3O)[C@H]4C2(C)C)OC[C@@H](OC(C)=O)[C@@H]1O | inactive | – |
| CC(C)[C@@H](C(=O)O)N1Cc2c(cc(O)c3c2O[C@]2(C3)[C@H](C)CCC3C(C)(C)[C@H](O)[C@H](O)C[C@@]32C)C1=O (stereo partly drawn) | inactive | – |
| C/C=C/C=C/[C@@H]1O[C@](O)([C@H](CC)C(=O)NC/C=C/C=C(\C)[C@@H](OC)[C@@H](C)[C@@H]2O[C@H](/C=C/C=C/C=C(\C)C(=O)c3c(O)ccn(C)c3=O)[C@H](O)[C@@H]2O)[C@H](O)[C@H](O)C1(C)C | – | 94.3% [at 11.5 µM] (inactive) |
| CCCCC(=O)N1c2ccccc2NC2=C(C(=O)CCC2)C1c1ccccc1Cl (stereo not drawn) | inactive | – |
| CC(C)(O)C(O)C(=O)OCc1ccc(O[C@@H]2O[C@H](CO)[C@@H](O)[C@H](O)[C@H]2O)cc1 (stereo partly drawn) | inactive | – |
| COc1cc(C)c(C(=O)NC2C(C)OC(OC3CCC(C)C4C3C=C(C)C3/C(C)=C\CC/C(C)=C/C5(C)C=C(C(=O)O)C(C)CC56OC(=O)/C(=C(\O)C34C)C6=O)C(O)C2(C)O)c(O)c1 (stereo not drawn) | – | 188% [at 11.5 µM] (inactive) |
| CC1=C2C[C@@]3(C)[C@@H](CCC[C@@H]3C)C[C@@]2(O)OC1=O | inactive | – |
| C/C=C1/CC2C(=O)Nc3cc(O)c(OC)cc3C(=O)N2C1 (stereo not drawn) | 13.1 µM (active) | – |
| CC(=O)NC(Cc1ccccc1)C(=O)NC(C(=O)O)C(C)C (stereo not drawn) (Ac-Phe-Val-OH; configuration not given here) | inactive | – |
| COc1ccc(C2(O)c3ccccc3NC(=O)C2OC)cc1 (stereo not drawn) | inactive | – |
